Source: PubChem (National Center for Advancing Translational Sciences (NCATS))
FBPA coupling cs = qHTS Assay for Inhibitors of Fructose-1,6-bisphosphate Aldolase from Giardia Lamblia: Coupling assay counterscreen | coupling enzyme system counterscreen, AmpLite Red fluorescence | activity change, negative = inhibition, % at 58.2 µM, hits read low | 290,000 compounds, 0.67% hits; in the data active means activity change below about -30%
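Counterscreen of the coupled detection system alone, without aldolase: glyceraldehyde-3-phosphate coupling enzymes plus AmpLite Red readout. Compounds at 57.5 uM final, 10 min RT preincubation, 20 min RT reaction, fluorescence 525/598 nm.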
Giardia kill = Small Molecules that selectively kill Giardia lamblia: qHTS; 340,000 compounds, 0.15% hits; activity change, % at 7.66 µM, hits read low; AID 540267, 2011; Giardia lamblia trophozoite viability; in the data active means activity change below about -80%; inconclusive means between about -30% and that limit;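 further: parasites exposed to compound for two days anaerobically before the ATP read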
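Trophozoite viability was measured as ATP-dependent luminescence, read 15-30 min after reagent addition. Before that, parasites at 100 cells/well were exposed to compounds for 48 h, anaerobically, at 37 deg C.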
USP1 inh = Inhibitors of USP1/UAF1: Primary Screen | Potency, µM (doses to about 57.1 µM), hits mostly inhibitors | recombinant USP1/UAF1, Ub-Rhodamine cleavage fluorescence | AID 743255, 2014 | Ubiquitin carboxyl-terminal hydrolase 1 (Homo sapiens), O94782 | 390,000 compounds, 0.23% hits; active means well fitted inhibition curve with a large enough effect; inconclusive means small, poorly fitted or top-dose-only effect; inactive means no such curve, though single readings can be large or run the other way; further: nearly all actives have a fitted effect of over 60% in size
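In this screen, compounds sit with the deubiquitinase complex (1nM) for 15 min at room temperature before Ub-Rho is added at 150nM final. Fluorescence rise is then followed for 6 reads every 60 seconds.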
KCNH2 WT inh = qHTS for Inhibitors of KCHN2 3.1: Wildtype qHTS; Voltage-gated inwardly rectifying potassium channel KCNH2 (Homo sapiens), Q12809; U2OS, BacMam KCNH2, thallium flux FluxOr; active compounds read low; activity change, % at 1.84 µM; 340,000 compounds, 0.37% hits; AID 720551, 2013;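 active means maximum activity change below -70%; inconclusive means maximum activity change between -70% and -50%; inactive means maximum activity change above -50%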
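U2OS cells transduced with wild-type KCNH2 virus are loaded with FluxOr dye for 45 min, and thallium flux is measured in kinetic reads before and after stimulation buffer. Rate constants are normalized to DMSO controls.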
KCNH2 3.1 block = qHTS for Inhibitors of KCHN2 3.1: Mutant qHTS | U2OS KCNH2 3.1, thallium flux FluxOr; active compounds read low | activity change, % (tested at about 1.8 µM) | 340,000 compounds, 0.95% hits;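 active means maximum activity change below -70%; inconclusive means maximum activity change from -70% to -50%; inactive means maximum activity change above -50%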;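 further: thallium influx rate constant from kinetic fluorescence after stimulation buffer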
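Channel expression came from 3.1 mutant virus (1.77 x 10^8 /mL) applied to suspended U2OS cells for 4 h. Flux was tracked with FluxOr dye plus Red40 quencher, and kinetic rate constants normalized to controls.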
Hits are given with their value; – = inactive; ? = inconclusive; · = not tested or not shown; ! = not active in a repeat. An excerpt weighted towards active compounds, which were near 1.7% of everything screened.

SMILES	FBPA coupling cs	Giardia kill	USP1 inh	KCNH2 WT inh	KCNH2 3.1 block
CN1C2=CC=CC=CC2=[N+](C)C12C=CC(=[N+]([O-])[O-])C=C2[N+](=O)[O-] (configuration not stated)	–	?	–	–	–
CC(=O)C1=C(O)C(=O)N(c2cc(C(C)(C)C)on2)C1c1ccc(Br)cc1 (configuration not stated)	–	–	–	–	-81.5
CCNc1ccccc1CP(=O)(c1ccccc1)c1ccccc1O (configuration not stated)	-58	–	?	–	–
Cc1ccc(/C=N/NC(=O)CSc2nc3ccccc3n2C)s1	-32	–	–	–	–
Clc1ccc(CSc2nc3ccncc3[nH]2)cc1	–	?	–	–	–
c1ccc2c(c1)OCCOCCOCCOCCO2	–	·	·	·	·
COc1ccc(NC(=O)Nc2nnc(N3CCCC3)s2)cc1	·	·	–	·	·
Nc1ccccc1Nc1c(F)c(F)nc(F)c1Cl	–	–	–	–	-72
O=C1c2cc3c(cc2CCC1c1ccc2c(c1)OCO2)OCO3 (configuration not stated)	·	·	–	–	–
COc1cccc(-c2sc3ccccc3c2-c2ccc(OCCN3CCCCC3)cc2)c1	·	–	–	–	-75.5
CCc1ccc2nc(N(CCCN(C)C)C(=O)c3ccc(C(=O)c4ccccc4)cc3)sc2c1	·	–	–	–	-89
Cc1ccc(-n2cnc3cc(C(=O)NC4CCCCCC4)ccc32)cc1Cl	·	·	–	·	·
COC(=O)c1[nH]c2cc(OC)ccc2c1NC(=O)CCN1CCN(c2cccc(C)c2C)CC1	–	–	–	–	-91
CN1CCN(c2ccc(NC(=O)c3sc4ccccc4c3Cl)cc2)CC1	–	?	–	–	-74
O=C(Nc1nc2c(F)cc(F)cc2s1)c1ccc([N+](=O)[O-])o1	–	-86	–	–	–
CCN(CC)c1ccc(NC(=O)CN2C(=O)c3cccnc3Oc3ccccc32)c(C)c1	·	·	–	·	·
Cc1ccc(CN(C)S(=O)(=O)c2c(C)noc2/C=C/N(C)C)cc1	–	–	–	–	–
CCOCCCN(C)C1CCN(C(=O)c2oc3ccccc3c2NC(=O)c2ccc(F)cc2)CC1	·	–	–	-82	-92
CCN(C(=O)CSc1nc(-c2ccccc2)no1)c1cccc(C)c1	·	·	–	·	·
CC(C)c1ccc(S(=O)(=O)N2CCC(n3c(C(F)(F)F)nc4cccnc43)CC2)cc1	·	·	–	·	·
CCOC(=O)c1c(C)[nH]c(C)c1C(=O)COC(=O)c1nn(CC)c(=O)c2ccccc12	·	·	–	-102.4	–
CCc1ccc2nc(N(CCN(C)C)C(=O)/C=C/c3cccs3)sc2c1	–	–	–	–	-127
CCC(C(=O)Nc1nnc2n1CCS2)c1ccccc1 (configuration not stated)	·	·	–	·	·
COc1ccc(S(=O)(=O)Nc2cc3c4c(c2)CCN4C(=O)CC3)cc1C	·	–	–	–	–
Cc1nc2ccccn2c1C(=O)N/N=C/c1ccc([N+](=O)[O-])o1	–	-86.1	–	–	–
SMILES	FBPA coupling cs	Giardia kill	USP1 inh	KCNH2 WT inh	KCNH2 3.1 block
CCOC(=O)c1cc(S(=O)(=O)Nc2ccc(C)cc2Cl)[nH]n1	·	·	–	·	·
O=C(O)c1cc(-c2c[nH]c3ccccc23)nc2ccc3ccccc3c12	–	?	–	–	-98
O=C(NCCc1nc2ccccc2n1CCCOc1ccc2ccccc2c1)C1CCCCC1	·	–	·	·	·
C/C=C/c1ccc(OCC(O)CNCC(c2ccc(OC)cc2)N(C)C)c(OC)c1 (configuration not stated)	–	–	–	–	-73.4
CCOC(=O)Cn1c(=O)c2c(nc3n2CCN3c2ccc(CC)cc2)n(C)c1=O	·	·	–	·	·
CC(C)(C)C1=CC(=O)C(N2CCOCC2)=CC1=O	-58.4	–	?	–	–
CCCCn1c(/C=C/c2ccco2)nc2ccccc21	–	–	–	–	–
C/C=C\C=C/C(=O)Nc1cccc(C2=NOC3(C2)C[C@@H](C(N)=O)N(C(=O)c2ccccc2)C3)c1 (some centres not stated)	–	·	·	·	·
COc1ccc2nc(N3CCCC3)c(C#N)cc2c1	–	–	28µM	–	–
Cc1ccc2nc(N(CCN(C)C)C(=O)/C=C/c3cccs3)sc2c1	–	–	–	–	-101
CSCC[C@H](NC(=O)[C@H](Cc1ccc(OS(=O)(=O)O)cc1)NC(=O)[C@@H](N)CC(=O)O)C(=O)NCC(=O)N[C@@H](Cc1c[nH]c2ccccc12)C(=O)N[C@@H](CCSC)C(=O)N[C@@H](CC(=O)O)C(=O)N[C@@H](Cc1ccccc1)C(N)=O	–	·	·	·	·
CCN(CC)CCCNC(=O)c1c(C)oc2ncn(CC(C)C)c(=O)c12	·	·	–	·	·
CCOc1ccc(C(=O)N2CCN(c3cccc(C)c3C)CC2)cc1	–	–	–	–	-74
COc1cccc(OC)c1OCCCCN1CCCC1	–	–	–	–	–
CCc1cc2c3c(c(=O)oc2cc1OC(C)C(=O)O)CCCC3 (configuration not stated)	–	–	–	–	–
C=CCN=c1scc(-c2ccco2)n1/N=C/c1ccc(O)c(O)c1O	-34.7	–	–	–	–
CN(C)CC(O)COC(c1ccc(Cl)cc1)c1ccc(Cl)cc1 (configuration not stated)	–	–	–	–	-88
OCCN1CCN(C2Cc3cc(Cl)ccc3Sc3ccc(Cl)cc32)CC1 (configuration not stated) (tested in a mixture with another compound)	–	–	–	–	–
NS(=O)(=O)c1ccc(CCNC(=O)C2CCCN(S(=O)(=O)c3cccnc3)C2)cc1 (configuration not stated)	–	–	–	–	–
Cc1noc(C)c1C(=O)OCC(=O)NCCc1ccc(S(N)(=O)=O)cc1	·	–	–	–	-84
Cc1cc(C)nc(NC2=NCC(=O)N2c2ccc(F)c(Cl)c2)n1	–	–	–	–	–
COc1cc(OC)cc(C(=O)OCC(=O)Nc2nnc(-c3ccccc3)o2)c1	·	–	–	–	–
Cc1ccc(NC2=C/C(=N\S(=O)(=O)c3cccs3)c3ccccc3C2=O)c(C)c1	–	–	2µM	–	–
COc1ccc(CNc2nc(-c3ccc(C(=O)N(C)C)cc3)nc3ccccc23)c(OC)c1	–	·	·	·	·
Cc1cccc(NC(=O)c2cc3c(=O)n4ccccc4nc3n(CC(C)C)c2=N)c1	–	–	–	-117.9	-97.7
CC1(C)CCC(=O)N2CC[C@H]3C[C@H](OC(=O)Nc4ccc5c(c4)OCO5)C[C@@H]1[C@H]32	–	–	?	–	-135
CC(C)NC[C@H](O)c1ccc(O)c(O)c1	-66!	–	?	–	–
COc1ccc(CCN(C)CCCN2CC(c3ccccc3)CC2=O)cc1OC (configuration not stated)	–	–	–	–	-88
O=C1[C@H]2[C@H]3[C@H](O)[C@H](O)C/C(=N\OC[C@@H](O)COCc4ccco4)[C@@H]3CC[C@H]2C(=O)N1c1ccc(F)cc1F	–	·	·	·	·
